Screening results as filed in PubChem.
In the library only some 3.5% were active in any assay of this set; here they are far more common.
GPR151 ag – activators of human GPR151, primary screen, cell-based, PathHunter beta-arrestin, luminescence; activation, % at 11.2 µM; PathHunter beta-arrestin GPR151 cells; 650,000 tested, 1% active; G-protein coupled receptor 151 (Homo sapiens), Q8TDV0; in the data active = activation above about 4.9%
FBW7 act – FBW7 E3 ligase activators, primary screen, biochemical, AlphaScreen, human; AlphaScreen FBW7–phospho-cyclin E peptide binding, activator screen; normalized activity (activation), % at 26.1 µM; 650,000 tested, 0.13% active; in the data active = normalized activity above about 1.9%;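 note: purified mutant Fbw7 with reduced substrate affinity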
MITF inh – MITF inhibitors, primary screen, biochemical, AlphaScreen, human | AlphaScreen MITF homodimerization, bead proximity signal | inhibition, % at 2.6 µM | 650,000 tested, 0.91% active | Microphthalmia-associated transcription factor (Homo sapiens), O75030 | AID 1259374, 2018; in the data active = inhibition above about 50%
TEAD-YAP inh – TEAD-YAP interaction inhibition, primary screen, TEAD-YAP interaction inhibitor project, luminescence, HEK-TIYL cells | TEAD-Gal4/YAP UAS-luciferase luminescence | inhibition, % at 9.12 µM | 640,000 tested, 1.4% active; in the data active = inhibition above about 32%
GPR151 conf act – GPR151 activators, triplicate retest, confirmation, cell-based, PathHunter beta-arrestin, luminescence; shares compounds with GPR151 ag; GPR151 PathHunter beta-arrestin cells, 90 min; % of EA-reagent control over plate median; activation, % at 11.2 µM; 6,700 tested, under 10 active; AID 1508609, 2020;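 active = mean percent activation across replicates above the confirmation screen cutoff of 4.91%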
GPR119 counter – GPR119 activators in beta-arrestin cells, counter-screen for GPR151 activator project, cell-based, PathHunter beta-arrestin, luminescence, triplicate. shares compounds with GPR151 ag. 90 min; 0 = compound-well median, 100 = enzyme-acceptor control. activation, % at 11.2 µM. 6,700 tested, 0.3% active. AID 1508611, 2020;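 active = mean percent activation in the counterscreen above 29.09%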;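 note: counterscreen on off-target GPR119 to flag nonselective hits from the GPR151 activator screen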
Target sequence (Q8TDV5 whole entry, looked up): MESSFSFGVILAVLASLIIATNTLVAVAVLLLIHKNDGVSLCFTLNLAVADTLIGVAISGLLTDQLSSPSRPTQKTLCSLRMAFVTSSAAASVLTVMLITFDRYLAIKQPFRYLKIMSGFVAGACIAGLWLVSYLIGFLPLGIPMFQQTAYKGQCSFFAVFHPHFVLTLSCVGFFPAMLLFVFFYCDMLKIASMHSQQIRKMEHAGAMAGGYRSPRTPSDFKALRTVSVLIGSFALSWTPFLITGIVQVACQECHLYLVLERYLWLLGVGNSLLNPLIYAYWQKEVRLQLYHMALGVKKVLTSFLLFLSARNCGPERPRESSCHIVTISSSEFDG
Large screens that a line does not name were inactive (follow-up assays come after a bar, where shown); ! = not active in a repeat.

Nc1c(Cl)ncnc1N1CCN(c2ncnc(Cl)c2N)CC1	GPR151 ag 5.4 | GPR151 conf act inactive | GPR119 counter inactive
COC(=O)Cn1c(=O)c2c(nc(-n3nc(C)cc3C)n2CCc2ccccc2)n(C)c1=O	none
COc1cc(C(=O)NCc2cc(-c3ccccc3)on2)cc(OC)c1OC	GPR151 ag 6.2 | GPR151 conf act inactive | GPR119 counter inactive
Cc1ccccc1NC(=O)C1CCCN1C(=O)Nc1ccccc1 (stereo unspecified)	none
CC(SCc1ccccc1)C(=O)NCc1cccnc1 (stereo unspecified)	GPR151 ag 8.0 | GPR151 conf act inactive | GPR119 counter inactive
CCOc1ccc2nc(N3CCCC(C(=O)Nc4ccc(NC(C)=O)cc4)C3)sc2c1 (stereo unspecified)	none
O=C(CSc1nc2ccccc2[nH]1)Nc1ccc(Cl)c(C(=O)O)c1	none
COc1ccccc1/C=N/NC(=O)C(C)Nc1cccc(C)c1 (stereo unspecified)	none
CCN(CC)CC(=O)Nc1nc2ccc(OC)cc2s1	none
O=C(C(Cc1ccccc1)NS(=O)(=O)c1cccs1)N1CCCCCC1 (stereo unspecified)	none
Cc1ccc(Oc2ccc(-c3cnc4ccccc4n3)cc2[N+](=O)[O-])c(-n2nc3ccccc3n2)c1	none
CCCC1=C(C(=O)OCC)C(c2ccc(SC)cc2)C(C#N)=C(N)O1 (stereo unspecified)	none
COC(=O)c1ccc(NC(=O)CSc2nc(=O)cc(N)n2CCc2ccccc2)cc1	none
CCOc1ccccc1C1NC(=O)N(C)C(C)=C1C(=O)OC (stereo unspecified)	GPR151 ag 6.0 | GPR151 conf act inactive | GPR119 counter inactive
CC(=O)N/C(=C\c1ccccc1)C(=O)NC(C)(C)C	GPR151 ag 5.6 | GPR151 conf act inactive | GPR119 counter inactive
Cc1ccc(-c2cc(C(=O)NN)c3ccccc3n2)cc1	none
Cc1ccnc(SCc2nc3ccccn3c2Br)n1	GPR151 ag 15 | GPR151 conf act inactive | GPR119 counter inactive
COc1ccccc1CN[C@H]1C[C@H]2C(=O)N[C@@H](CO)C(=O)N2C1	GPR151 ag 5.2 | GPR151 conf act inactive | GPR119 counter inactive
Cc1ccc(OCCNC(=O)C(=O)Nc2ccccc2F)cc1C	GPR151 ag 5.2 | GPR151 conf act inactive | GPR119 counter inactive
NC(=O)c1ccc(NC(=O)COC(=O)c2cc3c(s2)CCC3)cc1	none
O=C(O)CCc1nn2c3ccccc3n(CC(=O)O)c2nc1=O	GPR151 ag 21.3 | GPR151 conf act inactive | GPR119 counter inactive
CC(=O)OC12CC3C(C1C(C)=NN2C(=O)C(=O)N1N=C(C)C2C4C(CC21OC(C)=O)C4(C)C)C3(C)C (stereo unspecified)	GPR151 ag 7.8 | GPR151 conf act inactive | GPR119 counter inactive
O=C(CCc1nnc(-c2ccsc2)o1)N1CCc2sccc2C1	GPR151 ag 5.4 | GPR151 conf act inactive | GPR119 counter inactive
CCOC(=O)c1sc(NC(=O)c2cc(Cl)ccc2[N+](=O)[O-])nc1-c1ccccc1	none
Cn1c(=O)c2cc(C(=O)N3CCN(c4ccccn4)CC3)sc2c2ccccc21	none
COc1cc(CN2CCN(Cc3ccc(Br)cc3)CC2)cc(OC)c1O	none
CCOC(=O)c1ccc(NC(=O)CN2C(=O)CSCC2=O)cc1	none
O=C(CC1OCCN(Cc2ccccc2)C1=O)Nc1ccc2c(c1)OCO2 (stereo unspecified)	GPR151 ag 9.9 | GPR151 conf act inactive | GPR119 counter inactive
CCCCNC(=O)c1cc(=O)[nH]c2ccc(Br)cc12	none
Cc1cc([N+](=O)[O-])ccc1-c1ccc(C(=O)NC(C)(C)C)o1	GPR151 ag 7.7 | GPR151 conf act inactive | GPR119 counter inactive
O=c1c2c3c(sc2nc2c4ccccc4c4nnnn4n12)CCCC3	none
O=C(O)c1ccccc1-c1ccccc1C(=O)NC1CS(=O)(=O)CC1O (stereo unspecified)	GPR151 ag 5.1 | GPR151 conf act inactive | GPR119 counter inactive
CCCCC1CN(Cc2cccnc2)Cc2ccccc2O1 (stereo unspecified)	none
CSC1=C(C#N)C(c2cccs2)C2=C(CCCC2=O)N1 (stereo unspecified)	none
Cc1ccc(NC(=O)CN2C(=O)CCc3ccccc32)cc1	none
CC(OC(=O)c1cc(=O)c2ccccc2o1)C(=O)Nc1ncc(Cl)cc1Cl (stereo unspecified)	none
Cc1ccc2[nH]c3c(c2c1)CCCC3NC(=O)CCl (stereo unspecified)	GPR151 ag 7.3, TEAD-YAP inh 88 | GPR151 conf act inactive | GPR119 counter inactive
C=CCNCCC1CCC(=O)N1Cc1cn2c(C)csc2n1 (stereo unspecified)	GPR151 ag 12.3 | GPR151 conf act inactive | GPR119 counter inactive
CC1(C)Cc2c(sc3ncnc(NNC(=O)c4ccccc4)c23)CO1	GPR151 ag 6.3 | GPR151 conf act inactive | GPR119 counter inactive
COc1ccccc1C(=O)Nc1ccc(N2CCCS2(=O)=O)cc1	none
Cc1cc2ncn(CCC(=O)NC(C)(C)C)c2cc1C	GPR151 ag 5.3 | GPR151 conf act inactive | GPR119 counter inactive
Cc1c(=O)n(OCc2cccc(F)c2)c2ccccc2[n+]1[O-]	none
c1ccc(CCNc2nccn3c(-c4cccc5ccccc45)cnc23)nc1	none
COC(=O)c1cc(C)sc1NC(=S)N1CCCCCC1	GPR151 ag 8.7 | GPR151 conf act inactive | GPR119 counter inactive
Cc1ccc(S(=O)(=O)n2ccn(C(=O)c3ccccc3Br)c2=O)cc1	GPR151 ag 4.9 | GPR151 conf act inactive | GPR119 counter inactive
NNC(=O)c1cc(-c2ccc(F)cc2)nc2ccccc12	GPR151 ag 6.1 | GPR151 conf act inactive | GPR119 counter inactive
Cc1ccc(NC(=O)CN(c2ccc3c(c2)OCO3)S(C)(=O)=O)cc1Cl	GPR151 ag 5.1 | GPR151 conf act inactive | GPR119 counter inactive
Cn1c(=O)c2c(ncn2CC(O)CN2C(=O)c3ccccc3S2(=O)=O)n(C)c1=O (stereo unspecified)	GPR151 ag 6.0 | GPR151 conf act inactive | GPR119 counter inactive
CC1CCN(C(=O)/C(=C\c2ccccc2)NC(=O)c2ccc(Cl)cc2Cl)CC1	none
